Screens (PubChem BioAssay)
A selection: hits, their analogues and other compounds. The true share with any hit is near 3%.
TRPM1 prom inh: inhibitors of MITF-dependent TRPM1 promoter reporter, primary screen, cell-based, SK-MEL-5, single point, luciferase | SK-MEL-5 TRPM1 promoter luciferase, 24 h | 330,000 compounds, 0.83% hits | inhibition, % at 12.5 µM | AID 488899, 2010;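 active means mean inhibition across replicates of 60% or more, whatever share of single replicates reaches that level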
HIF-2a block: HIF-2a reporter inhibitors, primary screen, luminescence, 786-0 RCC cells | 786-0 RCC cells HIF-2a reporter, luciferase luminescence, overnight | 360,000 compounds, 0.72% hits | inhibition, % at 18.8 µM | AID 624352, 2012;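 active means inhibition of the luminescence signal of 40% or more relative to plate controls, in a single-dose primary screen at 18.75 µM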
LMP1 NFkB inh: EBV LMP1-driven NF-kappaB luciferase reporter inhibitors, primary screen, cell-based, luminescence, single point; AID 504558, 2011; inhibition, % at 12.5 µM; LMP1-induced NF-kappaB luciferase reporter cells; 350,000 compounds, 0.69% hits; in the data active means inhibition above about 41%;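 further: 0% = neutral control wells and 100% = reference inhibitor control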
KKLEB cytotox: cytotoxicity in KKLEB CF airway cells, primary screen, cytotoxicity control for CF NF-kB inhibitor project, cell-based, uHTS, fluorescence assay plates. AID 602141, 2011. KKLEB CF airway cells viability, ATPlite luminescence, overnight; hits give low values; cells stimulated with P. aeruginosa culture filtrate. 360,000 compounds, 0.36% hits. activity change (cytotoxicity), % at 5 µM;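 active means corrected activity change at or below -50% at 5 µM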
Peg3 promoter: Peg3 promoter-driven luciferase inhibitors, primary screen, cell-based, HeLa, luciferase luminescence | HeLa PEG-Prom luciferase reporter, overnight | inhibition, % at 20 µM | 360,000 compounds, 1.7% hits;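 active means inhibition of at least 50% at 20 µM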
CF NFkB inh: inhibitors of PAF-induced NF-kB signaling, primary screen, cell-based, GFP fluorescence, uHTS. KKLEB NF-kB-GFP reporter, GFP fluorescence overnight. inhibition, % at 5 µM. 360,000 compounds, 0.86% hits;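 active means at least 50% inhibition at 5 µM, scaled per plate between neutral and stimulator controls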;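 further: PAF is a Pseudomonas aeruginosa culture filtrate used as stimulus; plate controls were PAF-stimulated DMSO wells for no effect and unstimulated DMSO wells for full effect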
* hit, by the source's call; · = no result shown.

SMILES	TRPM1 prom inh	HIF-2a block	LMP1 NFkB inh	KKLEB cytotox	Peg3 promoter	CF NFkB inh
N#CC1=C(N)N2C(=C(C#N)C13CCN(Cc1ccccc1)CC3)Nc1ccccc12	-4	-25	6	-2	0	16
Cc1ccc(C(=O)COC(=O)c2ccc3c(c2)C(=O)N(c2cccc4ncccc24)C3=O)cc1	44	16	-2	-12	102*	12
Cc1ccc(S(=O)(=O)N2[C@H](CC(=O)c3cccc4ccccc34)OC[C@@H]2C(C)C)cc1	·	-3	·	·	·	·
Cn1cccc1CC(=O)NNC(=S)Nc1ccccc1Cl	12	-29	58*	-9	6	-10
COc1ccc2ccccc2c1/C=N/Nc1ccc(Cl)c(C(=O)O)c1	-24	-23	-11	-4	-39	18
CCSc1nnc(NC(=O)c2ccc3c(c2)OCO3)s1	-55	-227	-12	-14	-258	7
COc1cc2c(cc1NC(=O)CSc1nc3cc(Cl)ccc3s1)oc1ccccc12	2	4	9	-60*	12	39
CC1=CC2=NC(=O)/C(=C\c3ccc(-c4cccc(Cl)c4)o3)C(=N)N2O1	33	12	2	-10	57*	4
Cc1c(N=C2N=C(NC(=O)c3ccc(F)cc3)c3ccccc32)c(=O)n(-c2ccccc2)n1C	-18	-34	-2	1	63*	-22
COc1cc2ccc(C=O)cc2cc1OC	·	-9	-10	8	-12	8
NC(=S)NNc1ccnc2cc(Cl)ccc12	6	17	11	12	0	0
Cn1c(=NC(=O)CCl)sc2ccccc21	25	-81	-17	-86*	35	94*
COc1ccc(-n2nc3cc(C)c(NC(=S)NC(=O)c4ccccc4C)cc3n2)cc1	-25	-163	-26	-59*	-239	55*
CCc1ccc(Nc2n[n+](-c3ccccc3)c(-c3ccc(N(CC)CC)cc3)s2)cc1	68*	-123	2	1	84*	33
c1ccc(CNc2c(-c3cccc(SC4CCCCC4)c3)nc3ccccn23)cc1	5	-180	-4	-17	86*	17
CCOC(=O)/C=C(\C)Sc1cc(O)c2ccccc2c1O	83*	0	-1	-43	38	88*
Cc1ccc(S(=O)(=O)C=CS(=O)(=O)c2ccc(C)cc2)cc1	·	52*	-2	-37	95*	96*
O=C(Nc1cccc(-c2nc3ccccc3s2)c1)C1=COCCO1	-4	-115	-5	-7	-163	-22
C[C@H]1CN([C@@H](C)CO)C(=O)c2cc(C3=CCCC3)cnc2O[C@@H]1CN(C)C(=O)c1ccncc1	·	-2	-6	10	-3	-22
CCN1C(=O)[C@H]2[C@@H](c3ccc(OC)cc3)N[C@]3(CCCN(CC4CCCCC4)C3=O)[C@H]2C1=O	·	0	-4	4	6	-9
O=C(Nc1ccc(Cl)cc1)Nc1ccc(N2CCCC2)c(S(=O)(=O)Nc2ccccc2Cl)c1	71*	-22	39	-41	46	43
Cc1ccc(S(=O)(=O)N(C(=O)c2ccco2)c2cc3sc(=O)oc3c3ccccc23)cc1	-3	2	-5	-28	11	64*
Nc1ccccc1SC1CC(=O)N(c2ccccc2Cl)C1=O (stereo not drawn)	-11	2	47*	-8	-8	8
CCc1cc2c(-c3ccccc3)cc(=O)oc2cc1OC(C)C(C)=O (stereo not drawn)	-17	-24	-4	-13	-8	22
O=C(CCCCCNc1nc(=S)[nH]c2ccccc12)NCCc1c[nH]c2ccccc12	15	19	4	4	51*	13
SMILES	TRPM1 prom inh	HIF-2a block	LMP1 NFkB inh	KKLEB cytotox	Peg3 promoter	CF NFkB inh
O=C(N/N=C/c1ccc(N2CCOCC2)cc1)c1ccccc1OCCOc1ccccc1	12	-3	4	-13	62*	11
O=S1(=O)CC(N2CC=CC2)CN1Cc1cn(Cc2ccc(Cl)cc2)nn1 (stereo not drawn)	·	4	·	·	·	·
CCCS(=O)(=O)NC(=O)C1(C)CCN(C(=O)c2cc(C)n(C(C)(C)C)n2)C1 (stereo not drawn)	·	7	·	-4	12	19
C/C(=N\Nc1nnc(-c2ccccc2)c(-c2ccccc2)n1)c1cccc([N+](=O)[O-])c1	-22	10	-1	-51*	19	34
Cc1ccc(C(=O)Sc2cccccc2=O)cc1	83*	29	-19	-17	103*	-6
CS(=O)(=O)n1nc(OC(=O)c2cc(Br)ccc2Cl)cc1N	0	22	-12	1	17	5
Cc1ccccc1-n1ncc2c([N+](=O)[O-])cc([N+](=O)[O-])cc21	67*	-91	-2	-18	-142	6
Cc1ccc([C@@H]2C[C@H]3[C@@H](CN2S(=O)(=O)c2ccc(Cl)cc2)C(=O)C[C@@H](c2ccc(C)cc2)N3S(=O)(=O)c2ccc(Cl)cc2)cc1	·	5	5	-11	10	31
CC(=Cc1ccccc1)C(=O)c1ccccc1	·	1	-8	6	-14	-11
COc1ccc(N2CCc3c(C)nc4c(OC)cc(OC)cc4c32)c(OC)c1	5	16	-2	2	14	-6
Cc1ccc2[nH]cc(C(=O)CN3CCN(C)CC3)c2c1	-1	2	-26	3	5	-1
CC(C)C(=O)NNC(=O)c1c(O)c2ccccc2[nH]c1=O	13	-1	-7	6	11	-10
CC(C)C[C@H]1CN([C@@H](CC(C)C)CN2CCCC2CN2C(=S)NC[C@@H]2Cc2ccc(O)cc2)C(=S)N1CC1CCCCCC1 (stereo partly drawn)	-2	-12	13	3	91*	5
O=C1/C(=N\S(=O)(=O)c2cccs2)C([n+]2cccc(Cc3ccccc3)c2)=C([O-])c2ccccc21	91*	2	2	-3	34	56*
CCOc1ccc(NC(=O)CCc2nnc3ccc(N4CCC5(CC4)OCCO5)nn23)cc1	0	2	48*	-10	-4	16
CCN(CC)CCNC(=O)c1ccc(NC(=O)c2ccc(-n3cncn3)c([N+](=O)[O-])c2)cc1	·	1	-3	4	-22	5
CCOC(=O)[C@]12CCC=C1N(CCC1=CCCCC1)C(=O)[C@H](CC(=O)N1CCCC1)C2	·	1	·	·	·	·
Cn1nc(-c2ccc(N3CCOCC3)c(NS(=O)(=O)c3ccccc3)c2)c2ccccc2c1=O	7	-28	61*	-8	7	-102
